Reference: PubChem BioAssay AID488890 (Southern Research Specialized Biocontainment Screening …, 2010)
The whole screen tested about 320,000 compounds, of which about 1,300 (0.41%) were called active. Inconclusive results (about 3%) are left out. The rule behind the calls is not given here. The list is a sample of the results. Potency and affinity values are given separately.

Assay: growth inhibition of non-replicating M. tuberculosis (AID 488890);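 note: plate controls were DMSO cells for no effect and high antibiotic wells for full effect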
Conditions: Mycobacterium tuberculosis non-replicating, at 25 µM, stronger effect = higher value

Compound	inhibition [%]
c1ccc(CN2CCNCC2)nc1	-22.1
CCOc1ncccc1C(=O)OCC(=O)N1CCN(S(=O)(=O)c2ccccc2)CC1	-4.22
CCOc1ccc(/C=N/OCC(=O)NCc2ccc3c(c2)OCO3)cc1OC	13
CCNC(=O)CSc1nnc(-c2cccs2)o1	61.4
Cc1ccc(S(=O)(=O)Nc2ccnc3ccccc23)cc1	-9.89
Cc1ccc(S(=O)(=O)Nc2cccc3ncccc23)cc1	15.3
O=C(NNC1OC(CO)C(O)C(O)C1O)c1cccnc1 (centres undefined)	-18.5
CCOC(=O)c1c(-n2cnnn2)sc2c1CCCC2	0.53
CCCS(=O)(=O)c1nc(S(=O)(=O)c2ccc(Cl)cc2)c(N2CCC(O)CC2)s1	9.91
CCn1c(-c2ccccc2)ccc(C#N)c1=O	-0.3
COC(=O)Cn1cc(C#N)c2ccccc21	51.2
CCc1cccc2c(C#N)cn(CC(=O)NCCOC)c12	2.34
CC(C)OC(=O)Cn1cc(C#N)c2ccccc21	17
CCOC(=O)Cn1c(-c2ccccc2)cc(SC)c(C#N)c1=O	37.8
CCc1cccc2c(C#N)cn(CC(=O)N3CCOCC3)c12	-9.31
Cc1cc(Cl)ccc1OCC(=O)Nc1cccnc1	41
C[C@]12C(=O)N(c3ccccc3)C(=O)N1[C@H]1c3ccccc3OC[C@@H]1[C@H]2c1ccccc1	79
Cn1c2ccccc2c2cc(/C=N/NC(=O)c3cc(O)cc(O)c3)ccc21	-7.45
O=C(O)c1cccc(NS(=O)(=O)/C=C/c2ccccc2)c1	-0.77
O=C(O)c1ccc(NS(=O)(=O)/C=C/c2ccccc2)cc1	-4.07
CC(=O)Nc1ccc(NC(=S)NC(=O)C2CCCC2)cc1	30.2
O=C(Nc1ccc(F)cc1)C1CCCCC1	42.2
OCC1(CCOc2ccccc2)CCN(Cc2ccc3c(c2)OCCO3)CC1	14.7
COC(=O)C(NC(C)=O)(Nc1nc2ccc(S(C)(=O)=O)cc2s1)C(F)(F)F (centres undefined)	-2.55
COc1ccccc1C(CCNCc1ccccc1)c1ccc(OC(C)C)cc1 (centres undefined)	68.5

Compound	inhibition [%]
COc1ccc(C(CCNCc2ccc(OC)c(OC)c2)c2ccc(F)cc2)cc1 (centres undefined)	76.8
O=C(O)c1cc2c(N3CCC(Cc4ccccc4)CC3)ncnc2s1	11.8
c1ccc2c(Cn3ccnc3)cccc2c1	-22.3
CC(C)C[C@H]1CN=C(Nc2ccccc2)N1CCC1CCCC1	65.2
CC(C)C[C@H]1CN=C(Nc2ccccc2)N1CCC1CCCCC1	25.8
NC1=NC[C@@H](Cc2ccc(O)cc2)N1CCc1cccc2ccccc12	64.2
NC1=NC[C@H](Cc2ccccc2)N1CC1CCCCC1	17
NC1=NC[C@H](Cc2ccc(O)cc2)N1CCc1cccc(F)c1	1.77
CN(C)C1=NC[C@H](Cc2ccccc2)N1CCCC1CCCC1	77
CCC(=O)N1CCc2cc(S(=O)(=O)N3CCN(c4cc(C)ccc4C)CC3)ccc21	-5.69
COc1ccc(-c2cn3nc(C)c(C)nc3n2)cc1OC	-17
Cc1nnc(Sc2c(-c3ccccc3)c3ccc(Cl)cc3[nH]c2=O)s1	31.4
CN(C)c1ccc(C(=O)Nc2nnc(C3=COCCO3)o2)cc1	-3.42
COc1ccc(C(=O)Nc2nnc(C3=COCCO3)o2)cc1OC	-10.9
O=C(Nc1nnc(C2=COCCO2)o1)c1ccc(S(=O)(=O)N2CCCC2)cc1	6.48
COc1cc(C(=O)Nc2nnc(C3=COCCO3)o2)cc(OC)c1OC	-6.31
CS(=O)(=O)c1cccc(C(=O)Nc2nnc(C3=COCCO3)o2)c1	22.2
CC(=O)Nc1nnc(C2=COCCO2)o1	3.17
O=C(O)CN1C(=O)c2cccc3c(Br)ccc1c23	2.53
CCOC(=O)Cn1nnnc1CN(CCc1ccccc1)Cc1cc2cc(CC)ccc2[nH]c1=O	-14.2
COc1ccc(Nc2nc3cc(C)ccc3cc2C#N)c(OC)c1	-16.1
Cc1cc(NC(=O)Cn2nnc3sc4c(c3c2=O)CCCC4)no1	9.47
CCCn1c(C(C)NC(=O)c2ccccc2)n[nH]c1=S (centres undefined)	13.1
COc1cccc(-c2ccc(NC(=O)C3CCCN(Cc4nccn4C)C3)cc2)c1 (centres undefined)	58
O=C(Nc1cc(Cl)ccc1-n1cncn1)c1cc(F)c(F)c(F)c1F	14

Compound	inhibition [%]
COc1cc(/C=C2\SC(=O)N(CC(=O)Nc3ccc(C)cc3)C2=O)cc(Cl)c1OCC(=O)O	12.1
O=C(NCC1CCCCC1)c1cccc([N+](=O)[O-])c1	69.2
Cc1ccc(CC(=O)NCCCc2ccccc2)cc1	21.6
O=C(NCCCCc1ccccc1)c1ccc(Br)o1	45.4
O=C(NCc1cccs1)c1ccccc1	64.8
O=C(NCC1CCN(C(=O)c2ccc([N+](=O)[O-])cc2)CC1)c1ccc([N+](=O)[O-])cc1	4.24
O=C(NCCNC(=O)c1ccc(Br)o1)c1ccc(Br)o1	-3.49
CCCCNC(=O)Cc1ccc(Br)cc1	74
O=C(CCNC(=O)c1ccc([N+](=O)[O-])cc1)NCc1cccs1	-8.88
C=CCC[C@@H](Cc1ccc(F)cc1)C(=O)OC[C@@H](Cc1c[nH]c2ccccc12)NC(=O)[C@H](CC=C)CC(=O)N[C@H](CO)Cc1ccccc1	-0.91
CCCCOc1ccc(C(=O)OCC(=O)c2c(N)n(C)c(=O)n(C)c2=O)cc1	27.4
O=C(NCCCn1ccnc1)c1cccc(Br)c1	-17.6
COCC(=O)Nc1nc2n(n1)C(c1ccccc1Cl)CC(c1ccc(OC)cc1)N2 (centres undefined)	24.1
COC(=O)c1ccc(CS(=O)(=O)c2ccccc2C)o1	2.59
CCCn1c(N)c(C(=O)CSc2nc3ccccc3c(=O)n2Cc2ccccc2)c(=O)[nH]c1=O	21
COc1ccc(/C=N/NC(=O)c2ccn[nH]2)cc1Cn1cc([N+](=O)[O-])cn1	-4.11
O=C(Nc1ccc(Cl)cn1)c1cc2c(s1)-c1ccccc1OC2	27.1
O=C(O)c1ccc(CNC(=O)c2ccc(Br)o2)cc1	21.4
O=C(NCCNC1CCCCC1)c1ccco1	-9.39
O=C(NCc1ccncc1)c1ccc(Br)o1	12.8
O=C(CNC(=O)c1ccco1)NC1CCCCCC1	5.43
O=C(NCc1ccccc1)c1ccc(Br)o1	77.6
O=C(CNC(=O)c1ccc(Br)o1)NCc1ccc(F)cc1	23.3
C=CCn1c(O)c(C(CC)=Nc2cc(OC)ccc2OC)c(=O)[nH]c1=O	7.07
